Assay [1] in a line: Quantitative High-Throughput drug screen in 47 multiple myeloma cell lines against the NCATS MIPE library collection: Karpas620_DSMZ cell viability assay (AID 1918959). Also: nearly all actives have a fitted effect of over 30% in size. Also: potency is read from the fitted curve at half-maximal effect. A digest of the protocol:
(§1)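 qHTS of the MIPE 4.0 collection: 500 myeloma cells/well, 48 h drug exposure at 37C in 5% CO2, then CellTiter-Glo for 5 min at room temperature before luminescence reading.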

The nature of assay [2]: Quantitative High-Throughput drug screen in 47 multiple myeloma cell lines against the NCATS MIPE library collection: JIM1_ECACC cell viability assay (AID 1918964). A digest of the protocol:
(§2)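 Approved and investigational drugs from MIPE 4.0 were added by pin tool to 500 cells per well. After 48 hours at 37C, ATP-based CellTiter-Glo luminescence indicated remaining viability.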

Assay [3] can be described thus: Quantitative High-Throughput drug screen in 47 multiple myeloma cell lines against the NCATS MIPE library collection: H1112_PLB cell viability assay (AID 1918967; also: nearly all actives have a fitted effect of over 30% in size; also: potency is read from the fitted curve at half-maximal effect). Put shortly: as §2
The nature of assay [4]: Quantitative High-Throughput drug screen in 47 multiple myeloma cell lines against the NCATS MIPE library collection: Karpas25_ECACC cell viability assay (AID 1918968; also: nearly all actives have a fitted effect of over 35% in size; also: potency is read from the fitted curve at half-maximal effect). Put shortly:
as §2

Assay [5] in a line: Quantitative High-Throughput drug screen in 47 multiple myeloma cell lines against the NCATS MIPE library collection: KMM1_JCRB cell viability assay (AID 1918960). Also: nearly all actives have a fitted effect of over 30% in size. A digest of the protocol: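 Each line was plated at 500 cells/well and treated 48 h with library drugs. Viability came from CellTiter-Glo luminescence relative to DMSO and cell-free medium controls.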
Assay [6] can be described thus: Quantitative High-Throughput drug screen in 47 multiple myeloma cell lines against the NCATS MIPE library collection: JJN3_DSMZ cell viability assay (AID 1918966; also: nearly all actives have a fitted effect of over 50% in size; also: potency is read from the fitted curve at half-maximal effect). A digest of the protocol: as §2
The nature of assay [7]: Quantitative High-Throughput drug screen in 47 multiple myeloma cell lines against the NCATS MIPE library collection: JIM3_ECACC cell viability assay (AID 1918963; also: nearly all actives have a fitted effect of over 35% in size). A digest of the protocol: as §1
Assay [8] is described as follows: Quantitative High-Throughput drug screen in 47 multiple myeloma cell lines against the NCATS MIPE library collection: INA6_PLB cell viability assay (AID 1918965; also: nearly all actives have a fitted effect of over 55% in size; also: potency is read from the fitted curve at half-maximal effect). A digest of the protocol: (§3)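 Luminescent ATP measurement with CellTiter-Glo gives viability, scaled between DMSO-only wells (100%) and media-only wells (0%). Cells, 500 per well, faced library compounds for 48 hours at 37C.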

A short description of assay [9]: Quantitative High-Throughput drug screen in 47 multiple myeloma cell lines against the NCATS MIPE library collection: Karpas417_ECACC cell viability assay (AID 1918961). As to conditions: Karpas417 myeloma viability, CellTiter-Glo ATP luminescence, 48 h; viability (% of DMSO): at 45.8 µM (top of the series). A digest of the protocol:
as §3

Assay [10] is described as follows: Quantitative High-Throughput drug screen in 47 multiple myeloma cell lines against the NCATS MIPE library collection: KHM11_PLB cell viability assay (AID 1918962). Also: nearly all actives have a fitted effect of over 35% in size. Put shortly: as §1

Each structure is given as a SMILES string. Inconclusive results are not listed. The source made the active and inactive calls. Calls follow the shape of the dose curve; as a rule, active = well fitted curve in the direction sought with a large enough effect; inconclusive = small, poorly fitted or top-dose-only effect, or another doubt; inactive = no such curve, though single readings can be large; an effect the other way counts as inactive or inconclusive.

For the molecule `O=C1NC(=O)C(c2ccccc2[N+](=O)[O-])=C1Nc1ccc(O)c(Cl)c1`, the Potency entry in [1], in [2] and in assay [3] was “inactive” throughout. In assay [4], the Potency is 13.2 µM (active).
For the molecule `C=C(c1ccc(C(=O)O)cc1)c1cc2c(cc1C)C(C)(C)CCC2(C)C`, the Potency result in [1], in [5], in [6] and in assay [3] was “inactive” each time. For the same molecule, the Potency in assay [4] was 14.8 µM (active).
For the molecule `CC(C)(S)[C@@H](N)C(=O)O`, the Potency result in assay [1], in [7], in assay [2], in [6] and in assay [3] was “inactive” each time.
Regarding `Cc1ncc([N+](=O)[O-])n1CC(C)O` (stereo unspecified), the Potency entry in assay [1] and in [5] was “inactive” each time. Also, the Potency in assay [4] is 11.8 µM (active).
On to `CN(C)C(=O)COC(=O)Cc1ccc(OC(=O)c2ccc(N=C(N)N)cc2)cc1`, for which the Potency in [1] is 7.43 µM (active); in [8] it was 1.48 µM (active); in assay [3], 14.8 µM (active).
Turning to `C[Se]CCC(N)C(=O)O` (stereo unspecified), the Potency result in [5], in [9], in [7], in [2], in [3] and in assay [4] was “inactive” in each case.
In the case of `CCC[C@@H]1C[C@@H](C(=O)N[C@@H]([C@H]2O[C@H](SC)[C@H](O)[C@@H](O)[C@H]2O)[C@@H](C)O)N(C)C1`, the Potency entry in assay [5], in assay [9], in [7], in [3] and in [4] was “inactive” throughout.
Regarding `CC1=C(C)C(=O)C(C(CCCCCC(=O)O)c2ccccc2)=C(C)C1=O` (stereo unspecified), the Potency result in assay [1] and in assay [3] was “inactive” throughout.
As to `O=c1c(O)c(-c2ccc(O)cc2O)oc2cc(O)cc(O)c12`, the Potency entry in assay [5], in [9], in assay [7] and in [3] was “inactive” throughout. For the same molecule, the Potency in assay [4] was 10.5 µM (active).
`COc1cc2nc(N3CCN(C(=O)C4CCCO4)CC3)nc(N)c2cc1OC` (stereo unspecified): the Potency result in [1], in [10], in assay [7], in assay [8], in [6] and in [3] was “inactive” throughout. The Potency result in assay [4] is “inactive”.
As for `CC(C)[C@H](N)C(=O)OCCOCn1cnc2c(=O)[nH]c(N)nc21`, the Potency result in assay [1], in [7], in assay [6], in assay [3] and in assay [4] was “inactive” in each case.
Take `CCCCCCCCOc1ccccc1C(=O)Nc1ccc(C(=O)OCC[N+](C)(CC)CC)cc1`: the Potency is 5.9 µM (active) in assay [1], 18.7 µM (active) in assay [8] and 9.35 µM (active) in assay [4].
`CCOC(=O)C1=C[C@@H](OC(CC)CC)[C@H](NC(C)=O)[C@@H](N)C1`: the Potency result in assay [1], in assay [7], in [8], in assay [3] and in assay [4] was “inactive” throughout.
For `Oc1ccc(OCc2ccccc2)cc1`, the Potency result in [1], in assay [9], in assay [7], in assay [2], in [3] and in assay [4] was “inactive” in each case.
As to `CC(C)c1ccc2oc3nc(N)c(C(=O)O)cc3c(=O)c2c1`, the Potency result in assay [1], in assay [7], in assay [2], in [8], in assay [6] and in assay [3] was “inactive” throughout. Moreover, the Potency entry in assay [4] was “inactive”.
On to `COc1ccccc1N1CCN(CCN(C(=O)C2CCCCC2)c2ccccn2)CC1`, for which the Potency result in [7] and in assay [4] was “inactive” each time. Moreover, the Potency in assay [8] was 3.72 µM (active).
Consider `CCCCc1ccc2nc(NC(=O)OC)[nH]c2c1`, for which the Potency in assay [8] is 0.001 µM (active); in assay [6] it was 4.69 µM (active); in [4], 0.0235 µM (active).
For `Cc1nc(-c2ccc(OCC(C)C)c(C#N)c2)sc1C(=O)O`, the Potency entry in assay [5], in assay [7], in [2] and in assay [3] was “inactive” throughout.
As for `c1ccc2[nH]c(-c3cscn3)nc2c1`, the Potency entry in [5], in [7], in assay [8], in assay [3] and in assay [4] was “inactive” in each case.

(Values after PubChem BioAssay (NCATS).)
